KB-3-1 tox = kills parental KB-3-1 adenocarcinoma cells; Potency, µM (highest dose often 46.1 µM), hits mostly cytotoxic; 1.4% of 400,000 active; KB-3-1 viability, CellTiter-Glo ATP luminescence, 72 h; further: potency means the concentration at half of the fitted maximal effect; on the % scale 0 is the no-effect control and ±100 the full control effect; nearly all actives have a fitted effect of over 60% in size
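KB-3-1 parental drug-naive adenocarcinoma cells in DMEM/10% FBS, incubated 72 h at 37 C with pin-transferred compounds across a concentration series. Viability by CellTiter-Glo luminescence; concentration-response curves fitted after normalization.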
MCF10A rerep = induces DNA re-replication in MCF 10a normal breast cells. MCF 10A DNA re-replication, Hoechst nuclear intensity, 48 h. Potency, µM (series often up to 46.1 µM), for inactives: top-dose activity, positive = re-replication, hits mostly activators. 2.9% of 350,000 active. AID 624296; further: potency means the concentration at half of the fitted maximal effect; % of control where 0% means no effect; nearly all actives have a fitted effect of over 50% in size
S-ASM inh = human S-ASM enzyme inhibition; P17405; placental ASM, HMU-PC fluorogenic substrate, 60 min; Potency, µM (titrated, usually from 57.5 µM), for inactives: at the top dose activity change, negative = inhibition, most hits filed as inhibitors; 0.006% of 340,000 active; further: potency means the concentration at half of the fitted maximal effect
Target sequence (P17405 47-631 limits assumed): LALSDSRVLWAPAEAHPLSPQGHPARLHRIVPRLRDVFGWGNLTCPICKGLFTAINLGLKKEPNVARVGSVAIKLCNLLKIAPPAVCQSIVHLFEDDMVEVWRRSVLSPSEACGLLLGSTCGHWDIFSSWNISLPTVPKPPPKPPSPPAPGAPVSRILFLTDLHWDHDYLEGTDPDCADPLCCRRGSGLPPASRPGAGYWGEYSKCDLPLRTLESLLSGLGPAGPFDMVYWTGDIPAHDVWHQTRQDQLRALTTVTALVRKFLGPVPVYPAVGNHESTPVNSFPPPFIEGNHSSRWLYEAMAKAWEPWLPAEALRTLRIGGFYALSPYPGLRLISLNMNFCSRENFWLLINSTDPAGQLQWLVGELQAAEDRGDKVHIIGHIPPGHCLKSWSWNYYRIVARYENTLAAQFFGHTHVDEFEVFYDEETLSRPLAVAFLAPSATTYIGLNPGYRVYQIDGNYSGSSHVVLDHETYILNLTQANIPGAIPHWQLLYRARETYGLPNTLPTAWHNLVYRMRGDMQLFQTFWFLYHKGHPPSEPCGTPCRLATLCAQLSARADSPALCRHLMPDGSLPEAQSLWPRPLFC
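HMU-PC0 cleavage (9 uM final) by human placental ASM, 60 min at 37 °C following 10 min compound exposure at RT; stopped at pH 10, fluorescence Ex 386/Em 447 nm.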
SW480 rereplic = induces DNA re-replication in SW480 colon adenocarcinoma cells. AID 624297. SW480 DNA re-replication, Hoechst DNA content imaging, 48 h. 1.8% of 340,000 active. Potency, µM (doses to about 46.1 µM), inactives show at the highest dose re-replication activation, hits mostly activators; further: potency means the concentration at half of the fitted maximal effect; % of control where 0% means no effect; nearly all actives have a fitted effect of over 55% in size
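Treated cells incubate 48 hr (37 C, 5% CO2), are stained 40 min with Hoechst, and nuclear fluorescence is enumerated; a rise in nuclei with high DNA signal marks re-replication.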
KB-V1 cytotox = KB-V1 MDR subline cytotoxicity; KB-V1 MDR cells viability, CellTiter-Glo, 72 h; Potency, µM (top dose mostly 46.1 µM), hits mostly cytotoxic; 3.4% of 400,000 active; AID 1347076; further: potency means the concentration at half of the fitted maximal effect; on the % scale 0 is the no-effect control and ±100 the full control effect; nearly all actives have a fitted effect of over 60% in size
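Compound-treated KB-V1 multidrug-resistant cells, 72 h, 37 degrees C; viability by CellTiter-Glo. Fitted qHTS curves give the values.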
Giardia killer = kills Giardia lamblia; Giardia lamblia trophozoite viability; activity change, % at 7.66 µM, hits read low; 0.15% of 340,000 active; in the data active means activity change below about -80%; inconclusive means between about -30% and that limit;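 further: parasites exposed to compound for two days anaerobically before the ATP read; on the % scale 0 is the no-effect control and ±100 the full control effect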
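Compounds were tested on trophozoites seeded at 100 cells/well and held 48 hrs at 37 deg C anaerobically. An ATP-based luminescent kit measured the remaining live cells.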
The depositor's hits bear a star; i = inactive; ? = inconclusive; . = not tested or not shown; [ ] = remark or other dose. Sampled rows, rich in hits. Any-hit rate of the full collection: about 6.9%. Unless noted, the call rests on the fitted dose curve; in most records, active means well fitted curve in the direction sought with a large enough effect; inconclusive means small, poorly fitted or top-dose-only effect, or another doubt; inactive means no such curve, though single readings can be large; an effect the other way counts as inactive or inconclusive.

SMILES	KB-3-1 tox	MCF10A rerep	S-ASM inh	SW480 rereplic	KB-V1 cytotox	Giardia killer
O=C(Nc1ccc(N2CCCCC2)c(Cl)c1)c1ccc(N2CCOCC2)c([N+](=O)[O-])c1	i	13.9%	-25.2%	0.2%	?	2.7
O=C(COC(=O)c1ccc(NS(=O)(=O)c2cccs2)cc1O)Nc1nc2ccccc2s1	?	-0.6%	-22.6%	-14.6%	i	6.3
CCc1ccc(NS(=O)(=O)c2ccc(OC)c(C)c2)cc1	i	?	-1.1%	5.7%	18.4µM*	-11.7
CCN(C(=O)COC(=O)c1ccc[nH]c1=O)c1cccc2ccccc12	i	-27.6%	6.9%	-8.3%	i	8.6
COc1cc(C)nc(OCCNC(=O)COc2ccc(Cl)cc2C)n1	i	0.6%	5.2%	6.6%[9.22 µM]	i	-4.8
Cc1c(-c2ccc(Cl)cc2)oc(=O)c2c(N)n(-c3ccccc3)nc12	?	?	-4.7%	-0.2%	20.6µM*	5.4
C/C=C/C(=O)N1c2ccc(C)cc2C(C)=CC1(C)C	i	9.2%	-4.6%	3.4%	i	-26.0
CCCN(CCC)S(=O)(=O)c1ccc(C(=O)Nc2nnc(CSC)o2)cc1	6.51µM*	?	-0.3%	20.8%	7.31µM*	18.8
COc1ccccc1-c1noc(CCC(=O)Nc2ccc(C)cc2C)n1	i	.	.	.	i	.
O=C1CCCC2=C1C1(CCOCC1)N=C(Nc1nc3ccccc3o1)N2	i	.	.	.	i	.
Cc1[nH]nc(C(F)(F)F)c1N=NN1CCOCC1	?	3.66µM*	0.5%	?	?	11.0
CCOC(=O)C1=C(C)NC2=C(C(=O)C(C(=O)OCC)C(c3ccco3)C2)C1c1ccccc1C (configuration not stated)	i	.	.	.	i	.
COc1ccccc1/C=N/NC(=O)c1nnn(-c2nonc2N)c1-c1cccs1	i	-0.7%	-7.4%	23.1µM*	i	?
CC(=O)c1cccc(-c2ccnc3c2CC(C(=O)NCc2cccs2)O3)c1 (configuration not stated)	1.03µM*	.	.	.	2.31µM*	.
CCOc1ccc(CCNC(=O)CN2C(=O)COc3ccc(S(=O)(=O)N(CC)CC)cc32)cc1	i	.	.	.	i	.
Cc1cc(-n2c(C)cc(C(=O)CSc3nnnn3-c3ccc(Cl)cc3)c2C)no1	i	6.51µM*	-0.8%	-13.2%	i	5.5
CCOCCCNC(=O)C1CCC(CNS(=O)(=O)c2cccc3nsnc23)CC1 (configuration not stated)	i	-1.2%	-1.1%	-7.6%	20.6µM*	1.2
O=C(NNC(=O)c1cc(-c2ccc(Cl)cc2Cl)nc2ccccc12)Nc1ccccc1	?	?	-16.5%	?	23.1µM*	-21.8
NC(=O)c1ccccc1OCC(=O)N1CCc2ccccc2C1	i	2.2%	6.7%	10.3µM*	?	-18.2
Cc1ccc(-c2nc(-c3ccccn3)no2)cc1	9.2µM*	2.4%	0.4%	-2.6%	6.51µM*	-90.3*
Cc1ccc(Cl)cc1-n1c(CCC(=O)O)ccc1-c1cccs1	i	.	.	.	?	.
COc1ccccc1-c1c(C)nn2c(N3CCN(c4ccc(Cl)cc4)CC3)cc(C)nc12	i	.	.	.	i	.
Nc1c2c(=O)oc(-c3ccccc3)cc2nn1-c1ccccc1	23.1µM*	?	-3.5%	16.4µM*	11.6µM*	-6.2
CCOC(=O)c1ccc2[nH]c(CSc3nnc(-c4cccc(F)c4)n3C)cc(=O)c2c1	i	.	.	.	?	.
CCOc1ccc(S(=O)(=O)Nc2cc(S(=O)(=O)N(CC)CC)ccc2N2CCCC2)cc1	?	-55.0%	0.0%	?	2.59µM*	-7.3
SMILES	KB-3-1 tox	MCF10A rerep	S-ASM inh	SW480 rereplic	KB-V1 cytotox	Giardia killer
O=S(=O)(c1ccc(Br)cc1)N1CCCC1c1nc2ccccc2s1 (configuration not stated)	i	?	-7.2%	-4.5%	?	8.9
Cc1cc(C)n(-c2cc(C(C)(C)C)nc3c(-c4ccccc4)cnn23)n1	i	20.6µM*	-4.5%	0.5%	?	-8.7
CC(OC(=O)CCN=C1NS(=O)(=O)c2ccccc21)C(=O)Nc1ccccc1F (configuration not stated)	i	-0.9%	-1.6%	-2.1%	i	-0.8
CCOC(=O)C1=C[C@@H](CC)N(S(=O)(=O)c2ccc([N+](=O)[O-])cc2)[C@H]1c1ccccc1	i	.	.	.	i	.
Cc1cc(NC(=O)c2c(F)cccc2F)n(-c2nc3ccccc3[nH]2)n1	?	11.6µM*	-13.2%	8.2µM*	i	-3.5
Cc1cccc(C)c1OCc1cc(C(=O)N2CCN(c3ccc(F)cc3)CC2)no1	i	?	-0.8%	2.9%	i	-15.4
CCn1nc(C)c(C(=O)Nc2cc(Oc3cc(C)cc(C)c3)cc([N+](=O)[O-])c2)c1C	18.4µM*	23.1µM*	-11.9%	?	3.26µM*	-14.2
COc1cc([N+](=O)[O-])ccc1NC(=O)CC1SC(=Nc2ccc(F)cc2)N(CCC2=CCCCC2)C1=O (configuration not stated)	9.2µM*	?	-5.8%	10.6%	?	-13.0
Clc1cccc(-c2nc(-c3ccccn3)no2)c1	?	-4.7%	0.8%	-12.6%	i	?
O=C(NC(c1ccc(Cl)cc1)c1cnccn1)C1CCN(CCCOc2ccccc2)CC1 (configuration not stated)	i	.	.	.	i	.
CC(=O)c1cccc(-c2ccnc3c2CC(C(=O)NCCc2ccccc2)O3)c1 (configuration not stated)	2.31µM*	.	.	.	3.26µM*	.
Cc1ccc(S(=O)(=O)N2C[C@H]3C(=O)C[C@@H](c4ccccc4F)N(S(=O)(=O)c4ccc(C)cc4)[C@H]3C[C@H]2c2ccccc2F)cc1	i	.	.	.	i	.
O=C(/C=C/c1cccc(F)c1)N1CCN(c2ccccn2)CC1	i	-11.5%	-3.1%	12.0%	i	5.8
CC(=O)Nc1cccc(-c2nnc(-c3ccccc3)o2)c1	i	-12.4%	1.1%	-2.2%	?	6.8
CCN(CC)C(=O)c1ccc(Nc2nnc(C)c3ccccc23)cc1	i	-3.3%	1.0%	-6.2%	11.6µM*	-14.8
CNC(=O)NC(=O)C(C)OC(=O)c1c2c(nc3ccccc13)/C(=C/c1cccs1)CC2 (configuration not stated)	?	?	i	?	5.17µM*	-6.9
CN1CCN(c2cc3c(c4c2[nH]c2ccccc24)C(=O)CC(C)(C)C3)CC1	?	20.6µM*	i	?	i	-11.6
Cc1cccc2sc(N(CCN(C)C)C(=O)/C=C/c3cccs3)nc12	?	23.1µM*	-14.1%	?	18.4µM*	13.5
CC1(C)Cc2nc3oc4c(=O)n(CC(=O)Nc5cccc(Cl)c5)cnc4c3cc2CO1	i	12.2%	2.9%	18.4µM*	i	-26.8
Cc1cccc(NC(=S)NNC(=O)c2csc3c2CCC(C)C3)c1 (configuration not stated)	i	?	-9.7%	6.8%	23.1µM*	14.1
CC1(C(=O)Nc2cccc(C(F)(F)F)c2)Cc2ccccc2C(=O)O1 (configuration not stated)	i	.	.	.	i	.
